About 550 (0.39%) of roughly 140,000 compounds were called active. Cut-off read from the data, not from the text of the source: active = inhibition above about 27%; inactive = the rest. For the sample, actives were picked, then their nearest neighbours and some compounds at random.

The target of the assay is Galanin receptor type 2 (Homo sapiens) (UniProt O43603). The assay is described as follows: GALR2 antagonists in receptor-expressing cells, primary screen (AID 828).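 Note: cells stimulated with galanin 1-16 at roughly its EC80; 0% = agonist challenge control and 100% = basal control without agonist.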 As to conditions: antagonist mode, at 4 µM, hits give high values.
Sequence of Galanin receptor type 2 (Homo sapiens) (O43603 whole entry, looked up): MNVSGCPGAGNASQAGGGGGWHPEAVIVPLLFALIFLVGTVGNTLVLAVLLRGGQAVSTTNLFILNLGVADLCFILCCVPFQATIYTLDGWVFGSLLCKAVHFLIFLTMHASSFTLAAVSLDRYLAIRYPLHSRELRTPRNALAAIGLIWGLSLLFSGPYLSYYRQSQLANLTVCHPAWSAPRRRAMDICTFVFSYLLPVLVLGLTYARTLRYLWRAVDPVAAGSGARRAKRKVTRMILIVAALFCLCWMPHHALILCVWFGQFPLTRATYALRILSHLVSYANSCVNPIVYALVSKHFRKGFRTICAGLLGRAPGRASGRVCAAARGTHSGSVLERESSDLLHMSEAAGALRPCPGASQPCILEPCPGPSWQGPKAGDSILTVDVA
Turning to `COc1ccccc1-c1nnc(NC(=O)c2cccc(N3C(=O)CCC3=O)c2)o1`, the inhibition is -8.68% (inactive).

In the case of `COc1ccc(CNC(=O)CN(Cc2ccc(Cl)cc2)S(C)(=O)=O)cc1`, the inhibition was -0.09% (inactive).

Take `O=C(Cc1ccccc1)NNC1CC(=O)N(c2ccc(Br)cc2)C1=O` (centres undefined): the inhibition was -17.6% (inactive).

For the compound `N#Cc1ccccc1Sc1ccccc1C(=O)OCC(=O)NC1CCCCC1`, the inhibition was -1.21% (inactive).

Turning to `COc1ccccc1N1N=C(c2cccs2)CC1c1ccccc1` (centres undefined), the inhibition is 32.5% (active).

`C=CCNC(=O)/C(=C\c1cccc([N+](=O)[O-])c1)NC(=O)c1ccccc1`: the inhibition was 3.63% (inactive).

With `CS(=O)(=O)N(CC(=O)Nc1ccc(Cl)c(Cl)c1)C1CCCCC1`, the inhibition is -3.02% (inactive).

With `COC(=O)N/N=C/c1ccc(-c2ccc(Cl)c(Cl)c2)o1`, the inhibition is -7.04% (inactive).

Turning to `CCC1C=C(c2ccccc2)C=CN=C1N(CC)CC` (centres undefined), the inhibition was 15% (inactive).

On to `O=C(CN1CCc2ccccc21)NC(c1ccccc1)c1ccccc1`, for which the inhibition is -11.2% (inactive).

In the case of `CN1c2ccccc2-c2nc3ccccc3n2C1c1ccco1` (centres undefined), the inhibition was -6.2% (inactive).

With `CC(c1cccnc1)N(CCN(C)C)C(=O)Nc1ccc(Cl)c(Cl)c1` (centres undefined), the inhibition was 29.6% (active).

For the compound `C=C1c2cc(CC)ccc2NC(=O)N1c1ccc(C)cc1`, the inhibition was 5.36% (inactive).

For the compound `Cc1ccc(S(=O)(=O)/N=S(\C)C(C)C)cc1` (centres undefined), the inhibition is 0.24% (inactive).

As for `CC(C)COP(=O)(c1ccc(N(C)C)cc1)C(Nc1ccccc1)c1cccnc1` (centres undefined), the inhibition was 3.84% (inactive).

Consider `CCCN(CCC)C(=S)Nc1cc(C(=O)OC)ccc1C(=O)OC`, for which the inhibition is 0.52% (inactive).

Turning to `CCN1CCCC1CNc1ncnc2c1[nH]c1ccc(F)cc12` (centres undefined), the inhibition was 13.1% (inactive).

With `O=C(Oc1cccc(N2C(=O)C3C4c5ccccc5C(c5ccccc54)C3C2=O)c1)c1ccco1` (centres undefined), the inhibition was 1.71% (inactive).

As for `COc1ccc(NC(=O)/C(Cl)=C(/Cl)S(=O)Cc2ccc(C)cc2)cn1` (centres undefined), the inhibition was 105% (active).

Consider `COC(C(=O)Nc1ccc(S(=O)(=O)Nc2ccc(C)c(C)c2)cc1)c1ccccc1` (centres undefined), for which the inhibition was 0.51% (inactive).

Take `CCOC(=O)C1=C(C)NC(=S)NC1c1cccs1` (centres undefined): the inhibition was -4.54% (inactive).

In the case of `Cc1nn(Cc2ccc(Cl)cc2)c(Cl)c1/C=N/NC(=O)c1cccnc1`, the inhibition was 10.9% (inactive).

For the compound `CCCC/C(C)=N/NC(=O)NC1CCCCC1`, the inhibition was 1.57% (inactive).

Take `COCC(C)NC(=O)c1ccc(Cl)c(Cl)c1` (centres undefined): the inhibition is 27.4% (active).
